Most compounds without a hit are left out; they make up all but 11% or so of the library.
AmpC inh no detg – qHTS Inhibitors of AmpC Beta-Lactamase (assay without detergent); P00811; AmpC nitrocefin hydrolysis, absorbance 480 nm, 0.0001% Triton; Potency, µM (series often up to 57.1 µM), inactives show at the top dose activity change, negative = inhibition, hits mostly inhibitors; 0.52% of 330,000 active; AID 485341, 2010;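 note: plate controls were no compound for no effect and no enzyme for full effect; nearly all actives have a fitted effect of over 20% in size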
Target sequence (P00811 whole entry, looked up): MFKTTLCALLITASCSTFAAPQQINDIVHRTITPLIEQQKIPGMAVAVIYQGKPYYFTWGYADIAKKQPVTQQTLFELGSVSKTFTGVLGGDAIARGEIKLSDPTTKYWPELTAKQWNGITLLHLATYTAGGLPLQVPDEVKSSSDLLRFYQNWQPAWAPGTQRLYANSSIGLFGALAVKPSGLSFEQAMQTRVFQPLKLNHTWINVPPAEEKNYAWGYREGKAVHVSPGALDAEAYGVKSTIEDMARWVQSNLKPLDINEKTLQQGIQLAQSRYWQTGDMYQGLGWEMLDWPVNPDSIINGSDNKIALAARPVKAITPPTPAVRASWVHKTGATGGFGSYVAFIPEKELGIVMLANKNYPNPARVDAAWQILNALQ
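20 mM phosphate pH 7.0 + 0.01% (detergent screen) or 0.0001% Triton X-100; 5.3 nM AmpC reagent; cpd preinc 15 min RT; nitrocefin (800 uM stock) to start; A480 q20 s × 4 min; Activity was normalised to no-enzyme and no-compound control wells.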
Pf growth 48h – Primary qHTS for delayed death inhibitors of the malarial parasite plastid, 48 hour incubation; P. falciparum luciferase growth in erythrocytes, 48 h; Potency, µM (titrated, usually from 28.7 µM), for inactives: at the top dose activity change, negative = inhibition, actives largely listed as inhibitors; 5.9% of 310,000 active
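Erythrocytes infected with P. falciparum carrying an integrated firefly luciferase reporter (2% hematocrit, 0.1% parasitemia final) were exposed to compounds in RPMI 1640 with 0.5% Albumax at 37 C, 5% CO2. Growth inhibition was scored as reduced luminescence.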
HCV inhibitor – qHTS Assay for Inhibitors of Hepatitis C Virus (HCV) | 3.4% of 340,000 active | Huh7.5.1 HCVcc-Cre infection, luciferase reporter, 44 h | Potency, µM (top dose mostly 41.8 µM), for inactives: at the highest dose activity change, negative = inhibition, hits mostly inhibitors
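Reporter virus HCVcc-Cre (~0.5 moi) infects cells exposed to compound; seeding density 1,000 cells/well with 4 h settling beforehand. Luminescence, 15 sec read, taken 44 h post-infection following a 15 min RT substrate incubation.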
AMA1 RON2 block – qHTS for Inhibitors of AMA1-RON; Towards Development of Antimalarial Drug Lead: Primary Screen; AlphaScreen AMA1-biotinylated RON2 peptide binding; Plasmodium falciparum AMA1 (3D7) - RON2 peptide interaction; 0.2% of 360,000 active; AID 720542, 2013; Potency, µM (doses to about 58.2 µM), inactives show top-dose activity change, negative = inhibition, hits mostly inhibitors;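 note: 0% = vehicle wells and -100% = peptide control; nearly all actives have a fitted effect of over 45% in size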
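AMA1 (3D7) with his tag at 25 nM final met compounds first, then biotinylated RON2 peptide at 25 nM; detection used donor plus acceptor beads, 10 µg/mL apiece, read by AlphaScreen after 30 min at room temperature.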
Pf growth 96h – Primary qHTS for delayed death inhibitors of the malarial parasite plastid, 96 hour incubation; 6.9% of 320,000 active; P. falciparum luciferase reporter growth, 96 h; Potency, µM (highest dose often 28.7 µM), without a hit: at the highest dose activity change, negative = inhibition, hits mostly inhibitors
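Delayed-death screen, second-generation endpoint: infected erythrocytes, 2% hematocrit, 0.05% parasitemia final; 96 hours at 37 C, 5% CO2; luciferase detection reagent; luminescence decrease equals reduced growth.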
AmpC detergent – qHTS Inhibitors of AmpC Beta-Lactamase (assay with detergent) | P00811 | AmpC hydrolysis of nitrocefin, absorbance 480 nm, 0.01% Triton | Potency, µM (series often up to 114 µM), inactives show at the highest dose activity change, negative = inhibition, usual class: inhibitors | 0.041% of 370,000 active;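 note: 0% = no-compound wells and -100% = no-enzyme wells; nearly all actives have a fitted effect of over 25% in size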
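20 mM phosphate pH 7.0 + 0.01% (detergent screen) or 0.0001% Triton X-100; 5.3 nM AmpC reagent; cpd preinc 15 min RT; nitrocefin (800 uM stock) to start; A480 q20 s × 4 min; Activity was normalised to no-enzyme and no-compound control wells.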
An asterisk follows results filed as active; ? = inconclusive; . = no result given; [ ] = remark or other dose. Calls come from the whole dose curve; as a rule, active = well fitted curve in the direction sought with a large enough effect; inconclusive = small, poorly fitted or top-dose-only effect, or another doubt; inactive = no such curve, though single readings can be large; an effect the other way counts as inactive or inconclusive. Unless noted, % is set by controls: 0 for no effect and ±100 for the full control effect; potency is the fitted concentration of half-maximal effect.

SMILES | AmpC inh no detg | Pf growth 48h | HCV inhibitor | AMA1 RON2 block | Pf growth 96h | AmpC detergent
CC(=O)N1CCN(S(=O)(=O)c2cccc(C(=O)OCc3ccc(C(C)(C)C)cc3)c2)CC1 | 130.4% | 11.7µM* | ? | -13.7% | 9.28µM* | -13.0%
Cc1cc(SCC#N)n2nc(C)c(-c3ccccc3)c2n1 | 67.0% | -9.9% | ? | -14.7% | 192.6% | -8.3%
Cc1ccc(C)c(S(=O)(=O)c2cn(Cc3ccccc3)c3cc(F)c(F)cc3c2=O)c1 | . | . | . | . | . | 3.0%
Cc1ccc(C(=O)NNC(=O)c2cc(OCC(F)(F)F)ccc2OCC(F)(F)F)cc1 | -18.4% | 5.8% | ? | 76.6% | 75.8% | -1.2%
Cc1ccc(C(C)C)c(OCc2ccc(C(=O)N/N=C/c3ccc(O)cc3O)cc2)c1 | -32.2% | 2.62µM* | 3.16µM* | 42.1% | ? | -10.6%
O=C1NC(=Nc2ccccc2)S/C1=C\c1cccn1-c1ccccc1 | -36.2% | . | 2.82µM* | -12.1% | ? | -9.8%
Cc1cc2cc(C(c3nnnn3CC3CCCO3)N3CCCc4ccccc43)c(=O)[nH]c2cc1C (centres undefined) | -11.2% | ? | 0.9% | 2.6% | -20.9% | 9.2%
Cc1sc(NC(=O)CN(C)C2CCCCC2)nc1-c1ccc2c(c1)CCN2S(=O)(=O)c1ccccc1 | -18.6% | . | . | . | 2.94µM* | 3.4%
CCc1ccc(S(=O)(=O)/N=C2\C=C(Nc3ccc(C(=O)O)cc3)C(=O)c3ccccc32)cc1 | -32.5% | 2.33µM* | ? | ? | 3.7µM* | -12.8%
O=C(N1CCOCC1)N1CCN(Cc2ccccc2)CC1 | -14.9% | 15.6% | 8.8% | 8.0% | 1.65µM* | -11.6%
O=C(C1CCCN(S(=O)(=O)c2cccs2)C1)N1CCN(c2cccc(Cl)c2)CC1 (centres undefined) | . | . | . | . | . | 18.2%
CC(C)C(=O)Nc1nnc(S(=O)(=O)N2CCCc3ccccc32)s1 | -6.9% | 11.3% | 10.4% | -7.1% | 11.2% | -12.1%
CCCn1c(N)c(C(=O)CSc2nnc3ccccn23)c(=O)n(C)c1=O | -14.4% | -16.1% | 0.8% | -7.2% | ? | -3.8%
CC(=O)c1ccc(N2CCN(C(=O)CCS(=O)(=O)c3ccc4c(c3)CCN4C(C)=O)CC2)cc1 | 45.2% | 13.1µM* | -21.3% | -0.4% | ? | 1.2%
O=C(CN1CCC(n2nnc3cc(F)ccc32)CC1)NC1CC1 | -12.7% | 27.2% | 12.0% | 7.6% | 3.1% | 0.5%
Cn1cnc(S(=O)(=O)N2CCC(C(=O)Nc3ccc(F)cc3F)CC2)c1 | . | . | . | . | . | 2.3%
O=C(CN1C(=O)NC2(CCCC2)C1=O)Nc1nc(-c2ccc(F)cc2)cs1 | -12.4% | . | 12.6µM* | -16.8% | -14.5% | -1.8%
COc1ccc(/C=C/C(=O)N2CCN(c3ccccn3)CC2)cc1OC | 9.4% | -6.0% | -9.0% | 11.6% | 11.7µM* | -1.1%
O=C(c1cnn2c(C(F)(F)F)cc(-c3ccccc3)nc12)N1CCC2(CC1)OCCO2 | -3.2% | . | 0.8% | 3.0% | 14.7µM* | 3.4%
CCOC(=O)C1(CCOc2ccccc2)CCN(Cc2cccc3c2OCO3)CC1 | 77.2% | ? | 10µM* | ? | -1.1% | -1.6%

Compound activity deposited in PubChem by National Center for Advancing Translational Sciences (NCATS).
